36 molecules from ChEMBL document CHEMBL4513141, “CO-ADD screening of NIH (USA) - Clinical Collection” (2021) can be followed below.

Entries with a potency or affinity are not part of this list.

As usually defined, the Inhibition is the drop in the measured response relative to a control, in per cent.

The test system of this assay is Escherichia coli. The settings on record: Concentration 20 uM; ASSAY_TEST Inhibition of Bacterial Growth; detection method Absorption (OD600); MEDIA CAMHB; plate type 384well; NBS; CORNING #3640; time 18 hr.
On to `CC[N+](C)(CC)CCOC(=O)C(O)(c1ccccc1)C1CCCCC1.[Br-]` (stereo unspecified) [OXYPHENONIUM BROMIDE], for which the Inhibition came to 3.27%.

Turning to `Cc1ccc(O)c([C@H](CCN(C(C)C)C(C)C)c2ccccc2)c1.O=C(O)C(O)C(O)C(=O)O` [TOLTERODINE TARTRATE], the Inhibition is -0.28%.

Take `Nc1nc(=O)c2nc(CNc3ccc(C(=O)N[C@@H](CCC(=O)O)C(=O)O)cc3)cnc2[nH]1` [FOLIC ACID]: the Inhibition was -0.13%.

For the molecule `CCOC(=O)c1ccc(OC(=O)CCCCCN=C(N)N)cc1.CS(=O)(=O)O`, the Inhibition is recorded as -0.78%.

In the case of `CC(=O)NS(=O)(=O)c1ccc(N)cc1` [SULFACETAMIDE], the Inhibition is 1.92%.

For `C[C@]12CC[C@@H]3c4ccc(OS(=O)(=O)[O-])cc4CC[C@H]3[C@@H]1CCC2=O.[Na+]` [ESTRONE SODIUM SULFATE], the Inhibition was 6.3%.

As to `CC(C)[N+](C)(CCOC(=O)C1c2ccccc2Oc2ccccc21)C(C)C.[Br-]` [PROPANTHELINE BROMIDE], the Inhibition turned out to be 4.45%.

On to `CCN(CC)CC(=O)Nc1c(C)cccc1C` [LIDOCAINE], for which the Inhibition is on record as -3.44%.

On to `CC(=O)OCC(=O)[C@@]12OC(C)(C)O[C@@H]1C[C@H]1[C@@H]3C[C@H](F)C4=CC(=O)C=C[C@]4(C)[C@@]3(F)[C@@H](O)C[C@@]12C` [FLUOCINONIDE], for which the Inhibition is reported as -2.15%.

`Cl.O=C(c1ccc(OCCN2CCCCC2)cc1)c1c(-c2ccc(O)cc2)sc2cc(O)ccc12` [RALOXIFENE HYDROCHLORIDE]: the Inhibition is reported as -1.03%.

Regarding `C=C1/C(=C\C=C2/CCC[C@]3(C)[C@@H]([C@H](C)/C=C/[C@@H](O)C4CC4)CC[C@@H]23)C[C@@H](O)C[C@@H]1O` [CALCIPOTRIENE], the Inhibition was 4.8%.

Regarding `CCCNC(C)C(=O)Nc1ccccc1C.Cl` (stereo unspecified) [PRILOCAINE HYDROCHLORIDE], the Inhibition is on record as 4.99%.

For the molecule `CCC[C@@H]1C[C@@H](C(=O)N[C@@H]([C@H]2O[C@H](SC)[C@H](O)[C@@H](O)[C@H]2O)[C@@H](C)O)N(C)C1.Cl.O` [LINCOMYCIN HYDROCHLORIDE], the Inhibition is 6.86%.

As to `CC[C@H](C)C(=O)O[C@H]1C[C@H](O)C=C2C=C[C@H](C)[C@H](CC[C@@H](O)C[C@@H](O)CC(=O)[O-])[C@H]21.[Na+]` [PRAVASTATIN SODIUM], the Inhibition came out at 2.41%.

For `NNC(=O)c1ccncc1` [ISONIAZID], the Inhibition turned out to be 0.87%.

In the case of `CNCCCN1c2ccccc2CCc2ccccc21.Cl` [DESIPRAMINE HYDROCHLORIDE], the Inhibition is -0.24%.

In the case of `CC1(C)O[C@@H]2C[C@H]3[C@@H]4C[C@H](F)C5=CC(=O)C=C[C@]5(C)[C@@]4(F)[C@@H](O)C[C@]3(C)[C@]2(C(=O)CO)O1` [FLUOCINOLONE ACETONIDE], the Inhibition is 6.84%.

For `COc1cc2nc(N(C)CCCNC(=O)C3CCCO3)nc(N)c2cc1OC` (stereo unspecified) [ALFUZOSIN], the Inhibition was -0.93%.

`C[C@H]1[C@@H](OC(=O)CCC(=O)O)O[C@@H]2O[C@@]3(C)CC[C@H]4[C@H](C)CC[C@@H]1[C@@]24OO3`: the Inhibition worked out at 12.24%.

For the molecule `O=C([O-])c1cc(=O)c2c(OCC(O)COc3cccc4oc(C(=O)[O-])cc(=O)c34)cccc2o1.[Na+].[Na+]` [CROMOLYN SODIUM], the Inhibition was -1.24%.

Take `Oc1ccc(/C=C/c2cc(O)cc(O)c2)cc1` [RESVERATROL]: the Inhibition is recorded as 1.45%.

With `CNC(=C[N+](=O)[O-])NCCSCc1csc(CN(C)C)n1` [NIZATIDINE], the Inhibition turned out to be 4.27%.

On to `Nc1ncnc2c1ncn2[C@@H]1O[C@H](CO)[C@@H](O)[C@@H]1O` [VIDARABINE], for which the Inhibition was 6.8%.

Consider `CCOC(=O)C1=C(C)NC(C)=C(C(=O)OC)C1c1cccc([N+](=O)[O-])c1` (stereo unspecified) [NITRENDIPINE], for which the Inhibition is -2.58%.

Take `CCN1CCC[C@H]1CNC(=O)c1cc(S(N)(=O)=O)ccc1OC` [LEVOSULPIRIDE]: the Inhibition worked out at 3.44%.

Take `CCC(=C(c1ccccc1)c1ccc(OCCN(C)C)cc1)c1ccccc1`: the Inhibition was determined as 6.04%.

In the case of `COc1ccc(-c2oc3c(CC=C(C)C)c(O[C@@H]4O[C@H](CO)[C@@H](O)[C@H](O)[C@H]4O)cc(O)c3c(=O)c2O[C@@H]2O[C@@H](C)[C@H](O)[C@@H](O)[C@H]2O)cc1` [ICARIIN], the Inhibition was -5.7%.

Consider `CCC(=O)[N-]S(=O)(=O)c1ccc(-c2c(-c3ccccc3)noc2C)cc1.[Na+]` [PARECOXIB SODIUM], for which the Inhibition was found to be 6.4%.

As for `O=c1c(-c2ccccc2)c1-c1ccccc1` [DIPHENCYPRONE], the Inhibition was 6.71%.

On to `COc1ccc(CN2CCN(C(c3ccc(F)cc3)c3ccc(F)cc3)CC2)c(OC)c1OC.Cl.Cl`, for which the Inhibition is reported as -0.33%.

With `CC1CNc2c(cccc2S(=O)(=O)N[C@@H](CCCNC(=N)N)C(=O)N2CC[C@@H](C)C[C@@H]2C(=O)O)C1` (stereo partly specified) [ARGATROBAN], the Inhibition is reported as -1.85%.

As to `Cc1ncc([N+](=O)[O-])n1CC(O)CCl` (stereo unspecified) [ORNIDAZOLE], the Inhibition is listed as 5.05%.

For `CCCCC[C@H](O)/C=C/[C@H]1[C@H](O)CC(=O)[C@@H]1CCCCCCC(=O)O` [ALPROSTADIL], the Inhibition was determined as 6.55%.

With `CC(C)c1ccc2oc3nc(N)c(C(=O)O)cc3c(=O)c2c1` [AMLEXANOX], the Inhibition is on record as 0.07%.

For `Cc1ccc(C)c(OCCCC(C)(C)C(=O)O)c1` [GEMFIBROZIL], the Inhibition came out at 2.56%.

With `CCCCNC(=O)NS(=O)(=O)c1ccc(C)cc1` [TOLBUTAMIDE], the Inhibition is 0.97%.
